A short description of this experiment: anti-His antibody binders, primary screen, artefact control for SMM control protein annotation, biochemical, small-molecule microarray, 635 nm fluorescence (AID 1128).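 Further: score merges feature fluorescence with signal-to-noise for each printed compound spot.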 The following applies: anti-His Alexa647 antibody binding, higher = more signal.
As to `CN1C(=O)C2C=CC(C(O)C#Cc3ccccc3)N(Nc3ccccc3)C2C1=O` (stereo unspecified), the composite z-score turned out to be 0.974.
For `CN(C)c1ccc(C(O)C2C=CC3C(=O)N(c4ccccc4)C(=O)C3N2Nc2ccc([N+](=O)[O-])cc2)cc1` (stereo unspecified), the composite z-score turned out to be 1.35.
Next, `CN(C)C(=O)[C@@]1(Cc2ccccc2CN=[N+]=[N-])N=C(c2ccc(OCCCO)cc2)O[C@H]1c1ccccc1CN=[N+]=[N-]`: 2.33.
Next, `O=C1OCC=C[C@H]2OC34C=CCN(Cn5nnc6ccccc65)C(=O)[C@H]3N(CCCO)C(=O)[C@@H]4[C@@H]12` (stereo partly specified): 0.21.
Next, `C[N+](C)(C)CCCCCCNC(=O)[C@H]1C[C@H]2C(=O)N[C@@H](Cc3ccccc3)C(=O)N2[C@H]1c1ccc(O)cc1`: 1.32; `COCCOC(=O)N1C(=O)[C@@]2(c3cc(C#CCCO)ccc31)[C@H](C(=O)Nc1nc3ccccc3s1)[C@H]1C(=O)O[C@H](c3ccccc3)[C@H](c3ccccc3)N1[C@@H]2c1ccccc1OCCO`: 1.87; `COc1cc2c(cc1OC)CN(C(=O)[C@@H]1[C@H]3C(=O)O[C@H](c4ccccc4)[C@H](c4ccccc4)N3[C@H](c3ccc(OCCO)cc3)[C@@]13C(=O)Nc1ccc(C#CC4(O)CCCCCC4)cc13)CC2`: 0.367.
Regarding `COc1cc(CO)cc(I)c1O[C@H]1C=C(C(=O)NCCO)C[C@@H](NCc2ccc(F)cc2)[C@@H]1O`, the composite z-score was -1.
Next, `[N-]=[N+]=NCc1ccccc1C[C@@]1(C(=O)NCc2ccccc2)N=C(c2ccc(OCCCO)cc2)O[C@@H]1c1ccccc1N=[N+]=[N-]`: 1.64; `O=C(CS)NCCCCCNC(=O)[C@@H]1C[C@@H]2C(=O)N3CCC[C@H]3C(=O)N2[C@@H]1c1cccc(OCCO)c1`: 2.66.
The value for `C=C(C)c1cc2c(c(CCCCCC)n1)[Si](C(C)C)(C(C)C)OC2` was 0.18.
The value for `CCCCC(O)C1C=CC2C(=O)N(c3ccccc3)C(=O)C2N1Nc1ccc(C(C)C)cc1` (stereo unspecified) was 0.236.
As for `COCCOC(=O)N1C(=O)[C@@]2(c3cc(C#CC4=CCCCC4)ccc31)[C@H](c1ccc(OCCO)cc1)N1[C@H](c3ccccc3)[C@H](c3ccccc3)OC(=O)[C@H]1[C@@H]2C(=O)N1CCN(c2ncccn2)CC1`, the composite z-score worked out at 0.433.
The value for `C=C(COC)/C(=C/C[C@H](OC(C)=O)c1ccc(OCCO)cc1)c1cc(C(=O)OC)ccc1OC` was 0.544; that for `CC1CC/C=C\[C@H]2OC34C=CCN(c5ccc(Cl)cc5)C(=O)[C@H]3N(CCCCCO)C(=O)[C@]4(C)C2C(=O)O1` (stereo partly specified) was -0.463.
Next, `CN1C(=O)C2C=CC(C(O)c3cccc(O)c3)N(Nc3ccccc3)C2C1=O` (stereo unspecified): 0.71.
The value for `O=C1NC(=O)C2C1C=CC(C(O)c1c(F)cccc1Cl)N2Nc1ccc(Cl)cc1Cl` (stereo unspecified) was 1.23; that for `COc1ccc([Si](C)(C)[C@@H]2[C@@H](CCO)O[C@]3(C(=O)N(Cc4ccc(N5CCCCC5=O)cc4)c4ccccc43)[C@H]2C)cc1` was 2.21; that for `C=CCC(OC(C)=O)[C@@H]1[C@@H](N(Cc2cc3ccccc3o2)C(=O)c2ccc(C)cc2)c2cc(OCCCO)ccc2N1C(=O)Cc1ccc(OC)cc1` (stereo partly specified) was 0.0464.
The molecule `CCOc1cc(C(O)C2C=CC3C(=O)N(C)C(=O)C3N2Nc2ccccc2)ccc1O` (stereo unspecified) displayed a composite z-score of 1.08.
Next, `O=C(CS)NCCCCCCNC(=O)[C@H]1C[C@H]2C(=O)N[C@@H](Cc3ccccc3)C(=O)N2[C@H]1c1ccc(O)cc1`: 1.29; `CC(c1ccccc1)C(O)C1C=CC2C(=O)N(c3ccccc3)C(=O)C2N1Nc1ccc([N+](=O)[O-])cc1` (stereo unspecified): 1.75; `COc1ccccc1CN1C(=O)c2ccccc2[C@@]2(Cc3ccccc3N(CC(F)(F)F)C2=O)[C@@H]1c1ccc(CO)cc1`: -0.0478.
The value for `COC(=O)C(CC#Cc1ccc2c(c1)[C@]1(C(=O)N2)[C@H](C(=O)N2CCN(c3ncccn3)CC2)[C@H]2C(=O)O[C@H](c3ccccc3)[C@H](c3ccccc3)N2[C@@H]1c1ccc(OCCO)cc1)C(=O)OC` was 2.65; that for `[N-]=[N+]=Nc1ccccc1[C@@H]1OC(c2ccc(OCCCO)cc2)=N[C@]1(Cc1ccccc1)C(=O)NCC(O)CO` (stereo partly specified) was 2.23; that for `Cc1cc(C)c(C(O)C2C=CC3C(=O)NC(=O)C3N2Nc2ccc(Cl)cc2Cl)c(C)c1` (stereo unspecified) was 1.37.
Next, `COC(=O)c1c2oc(c1C(=O)OC)C(=O)N(Cc1ccccc1)Cc1cn(nn1)C[C@H](Cc1ccccc1)NC(=O)N[C@H](CO)CC2`: 0.402; `C=CCNC(=O)[C@H]1[C@@H]2C(=O)O[C@@H](c3ccccc3)[C@@H](c3ccccc3)N2[C@@H](c2ccc(O)cc2)[C@]12C(=O)N(C(=O)OCCOC)c1ccccc12`: 3.08.
For the molecule `O=C1C=C(c2ccccc2)C(=O)c2ccc([C@H]3Oc4ccccc4S(=O)(=O)N4CCC[C@@H]34)cc21`, the composite z-score is -0.398.
Next, `Cc1ccc(S[C@]2(C(=O)NCC(F)(F)F)CC(=O)N(C3CCCCC3)[C@@H]2c2ccc(CO)cc2I)cc1`: 0.21; `COc1ccc(C#Cc2ccc3c(c2)[C@]2(C(=O)N3)[C@H](c3ccc(O)cc3)N3[C@H](c4ccccc4)[C@H](c4ccccc4)OC(=O)[C@H]3[C@@H]2C(=O)O)cc1`: 2.03.
The value for `COC(=O)[C@@]1(Cc2ccc(OC)cc2)[C@@H]2C(=CC(=O)[C@H]2CC(=O)C(=O)N(C)C)CN1C(=O)c1ccccc1` was 0.318; that for `CCOC(=O)c1ccc(NC(=O)O[C@H]2[C@H](OC(=O)Nc3ccc4c(c3)OCO4)[C@H](OC(=O)Nc3ccc4c(c3)OCO4)[C@@H](OC)O[C@@H]2CO)cc1` was 1.73.
Next, `C=CCN1Cc2ccccc2[C@H]2OC(c3ccc(OCCCO)cc3)=N[C@@]2(CC=C)C1=O`: 2.47.
`CN(C)CCCNC(=O)[C@@]1(C)c2ccccc2C(=O)N(Cc2ccccc2)[C@H]1c1ccc(CO)cc1` registered a composite z-score of 0.761.
The value for `CCCCCCCCCCC(O)C1C=CC2C(=O)N(C)C(=O)C2N1NC(=O)OC(C)(C)C` (stereo unspecified) was 0.179.
